Assay outcomes (PubChem)
Compounds with a hit are over-represented: about 0.91% of the library has one in this group of screens.
Prostate diff – promotes differentiation of LNCaP prostate cells; actives 0.56% (n = 24,000); side scatter shift, % at 10 µM; flow cytometry side scatter, 4 d;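 active means side scatter shift above 30%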;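 further: androgen-responsive LNCaP prostate cancer cells in charcoal-stripped serum medium; percent of cells past a gate set so DMSO wells show 10% shift; higher shift means more granular cells and more differentiation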
QS inhibitor – blocks AIP-induced quorum sensing reporter in S. aureus | S. aureus RN6390 RNAIII-GFP reporter, flow cytometry 3 h | inhibition, % at 2 µM | actives 0.3% (n = 24,000) | AID 527;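 active means share of bacteria positive for the green fluorescent reporter and its mean brightness both inhibited by 50% or more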;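 further: 0% = AIP-stimulated control and 100% = unstimulated bacteria without AIP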
* = called active by the depositor; . = no result given.

SMILES	Prostate diff	QS inhibitor
CC1(C)S[C@@H]2[C@H](NC(=O)[C@H](N)c3ccccc3)C(=O)N2[C@H]1C(=O)O	0	50*
COCCNC(=O)CC(NS(=O)(=O)c1ccc(NC(C)=O)cc1)C(C)C (stereo not drawn)	31*	0
Cc1ccccc1-c1nc(CN2CCC(C(=O)NCCCN3CCOCC3)CC2)c(C)o1	16	1
Cc1cccn2c(=O)c3cc(C(=O)NC4CCCC4)c(=N)n(C4CCCC4)c3nc12	19	2
CCCCCn1c(=N)n(CC(O)COc2ccccc2OC)c2ccccc21 (stereo not drawn)	34*	1
Cc1c(C(=O)NCc2ccc3c(c2)OCO3)oc2ccc(S(=O)(=O)N3CCC(C)CC3)cc12	5	0
COc1ccc(-c2noc(CCC(=O)NCCCN3CCC(Cc4ccccc4)CC3)n2)cc1	32*	-1
Nc1cc(OC(=O)c2cccs2)nn1S(=O)(=O)c1ccccc1	5	-2
N#Cc1c(NC(NC(=O)c2ccco2)C(=O)c2ccccc2)sc2c1CCCC2 (stereo not drawn)	2	84*
CC1CCCN(C(C(=O)Nc2ccc3c(c2)OCCO3)c2ccccc2)C1 (stereo not drawn)	14	99*
Cc1ccccc1-c1nc(CN2CCC(C(=O)NCc3ccco3)CC2)c(C)o1	14	3
CCc1ccc(-c2nc(CN3CCC(C(=O)NCCc4ccc(OC)c(OC)c4)CC3)c(C)o2)cc1	32*	0
CCOc1cc(C#N)c(NC(=O)c2cccnc2)cc1OCC	11	-4
CCCOc1ccc(S(=O)(=O)NCCCN2CCOCC2)c2ccccc12	8	-1
COc1cccc(C(=O)OCn2nnc3ccccc3c2=O)c1	4	-3
CCn1cc(C(=O)N2CCCC2)c(=O)c2cc(S(=O)(=O)N3CCOCC3)ccc21	4	-1
COc1ccc(OC)c(Nc2nc(-c3cccs3)cs2)c1	8	8
Cc1sc2c(c1C)CN(Cc1ccco1)CN2C(=O)c1ccccc1	8	13
O=C1CS/C(=N\C(=O)N2c3ccccc3Sc3ccccc32)N1	10	87*
O=c1oc(-c2ccco2)nc2ccccc12	30*	-1
COc1ccc(CCNC(=O)C2CCN(Cc3nc(-c4ccccc4C)oc3C)CC2)cc1OC	11	-3
Cc1ccc(S(=O)(=O)c2c(C)nn(C(C)(C)C)c2OC(=O)c2ccc(Br)o2)cc1	8	52*
O=C(c1ccco1)N1CCN(S(=O)(=O)c2ccc3c(c2)CCN3C(=O)C2CCC2)CC1	11	-2
[O-][N+]12CC[N+]([O-])(CC1)c1ccccc12	17	0
CCOC(=O)c1ccccc1NC(=O)CSc1nnc(Cc2cccn2C)n1-c1ccc(C)cc1	3	28
SMILES	Prostate diff	QS inhibitor
CCOCCn1c(=O)c2c(nc3n2CCN3c2ccccc2)n(C)c1=O	1	-6
CC1CCCCC1NC(=O)c1cc2c(s1)CS(=O)(=O)C2 (stereo not drawn)	11	-1
O=C(CSc1nc(-c2ccco2)cc(C(F)(F)F)n1)NC1CCCC1	4	3
Cn1c(CSc2nnc(SCc3ccccc3)s2)nc2ccccc21	6	9
CCc1ccc(-c2nc(CN3CCC(C(=O)N4CCN(c5ccccc5)CC4)CC3)c(C)o2)cc1	35*	-6
CCOC(=O)c1oc2ccccc2c1NC(=O)c1cccc(OC)c1OC	19	16
OC(COc1ccc(OCC(O)CN2CCCCCC2)cc1)CN1CCCCCC1 (stereo not drawn)	2	-4
CCOC(=O)c1sc2ncnc(N3CCN(c4ccc(OC)cc4)CC3)c2c1C	35*	8
O=C(NCCN1CCc2ccccc2C1)Nc1ccc(F)cc1	7	-5
CCOC(=O)c1cnn(-c2cc(C)c3cc(C)cc(C)c3n2)c1N	32*	-4
Cn1cccc1Cc1nnc(SCC(=O)Nc2ccccc2)n1-c1ccc(F)cc1	4	61*
CCOC(=O)C(CC)n1cnc2c(cnn2-c2ccc(Cl)cc2)c1=O (stereo not drawn)	20	-1
CCN1CCCC1CNC(=O)c1cc2c(-c3cccc(OC)c3)nn(C)c2s1 (stereo not drawn)	23	1
CCc1ccc(-c2nc(CN3CCC(C(=O)NCc4ccccc4OC)CC3)c(C)o2)cc1	18	2
CC(C)C(NS(=O)(=O)c1ccc(Br)s1)C(=O)O (stereo not drawn)	17	-3
CCOC(=O)c1c(C(=O)OCC)c(C)n(N2C(=O)CSC2=S)c1C	3	-8
CC(=O)c1ccc(N2CCN(C(=O)c3cc4c(-c5ccccc5F)nn(C)c4s3)CC2)cc1	8	-1
Cn1c(=O)cc(OCC(=O)NCCCN2CCN(c3ccccc3F)CC2)c2ccccc21	9	-4
CCCCCCn1c(SCC(=O)OC)nc2c1c(=O)[nH]c(=O)n2C	7	-2
C=CCSC1=C(C#N)C(c2ccccc2OCC)CC(=O)N1 (stereo not drawn)	2	0
Cc1ccccc1-c1nc(CN2CCC(C(=O)N3CCN(c4ccccn4)CC3)CC2)c(C)o1	3	12
COc1cc2c(cc1OC)C1=C(C#N)CN(CC(=O)O)CN1CC2	8	1
CC1CCN(S(=O)(=O)c2ccc3c(c2)oc(=O)n3CC(=O)NCc2ccc3c(c2)OCO3)CC1	20	67*
CCN(CC)CCCNc1oc(-c2cccc(Cl)c2)nc1C#N	32*	-2
COc1ccc2c(c1)CCc1c(C(=O)Nc3ccn(Cc4ccc(C)cc4)n3)noc1-2	26	0
SMILES	Prostate diff	QS inhibitor
O=C(C1CC(=O)N(C2CCCC2)C1)N1CCC(Cc2ccccc2)CC1 (stereo not drawn)	8	-5
Cc1oc(-c2ccc(Cl)cc2)nc1CN1CCC(C(=O)N2CCc3ccccc3C2)CC1	11	10
Clc1cccc(N2CCN(Cc3nc(-c4ccccc4)no3)CC2)c1	7	0
CC(C)N=c1cc2n(-c3ccc(Cl)cc3)c3ccccc3nc-2cc1Nc1ccc(Cl)cc1	1	70*
CSC1=NCCN1C(=O)c1c(-c2ccccc2Cl)noc1C	4	0
O=C(CCN1C(=O)c2ccncc2C1=O)NCc1ccc(Cl)cc1	2	4
O=C(Cc1coc(-c2ccc(F)cc2)n1)N1CCOCC1	30*	-4
COc1ccccc1N(CC(=O)NC1CCCC1)C(=O)c1csnn1	8	0
CCc1ccc2[nH]c(=O)c(CN(CCCN3CCOCC3)C(=O)Nc3ccc(F)cc3)cc2c1	.	93*
COc1ccc(N(CC(=O)Nc2cccc(OC)c2)S(=O)(=O)c2c(C)nn(C)c2C)cc1	16	0
Cc1oc(-c2cccc(Cl)c2)nc1CN1CCC(C(=O)N2CCN(c3ccccc3F)CC2)CC1	34*	11
Cc1ccc2c(c1)NC(=O)C(CC(=O)NCCCN1CCCCC1)O2 (stereo not drawn)	11	0
Cn1cccc1Cc1nnc(SCC(=O)Nc2ccc(F)cc2)n1-c1ccc(F)cc1	8	-7
Cn1c(C(=O)NCCCN2CCOCC2)cc2c(=O)n(C)c3ccccc3c21	13	-4
O=C1CSC(=Nc2ccccc2)N1	.	-4
COc1ccc(-n2ncc3c(N4CCN(c5cccc(C)c5C)CC4)ncnc32)cc1	19	-1
CCOc1ccc(-n2ccnc2SCC(=O)Nc2nnc(CC)s2)cc1	7	4
CCN(CCNC(=O)C1CCN(Cc2nc(-c3cccc(Cl)c3)oc2C)CC1)c1ccccc1	24	4
